# Results with a measured potency or affinity are listed apart.
# Assays:
# [1] = system: Staphylococcus aureus; conditions: Concentration 32 ug.mL-1;; ASSAY_TEST Inhibition of Bacterial Growth; detection method Absorption (OD600); MEDIA CAMHB; plate type 384well; NBS; CORNING #3640; time 18 hr
# [2] = system: Escherichia coli; conditions: Concentration 32 ug.mL-1;; ASSAY_TEST Inhibition of Bacterial Growth; detection method Absorption (OD600); MEDIA CAMHB; plate type 384well; NBS; CORNING #3640; time 18 hr
SMILES,Inhibition [1] [%],Inhibition [2] [%]
N#Cc1cccc(NC(=O)Cn2nc3c(Oc4ccccc4)nccn3c2=O)c1,10.16,-2.65
CCc1ccccc1NC(=O)Cn1c(=O)c2nnc(C(C)C)n2c2ccccc21,5.45,0.46
COc1ccc(NC(=O)c2ccc3nn(CC(=O)Nc4ccccc4C(F)(F)F)c(=O)n3c2)cc1,9.89,-3.73
Cc1ccc(CNC(=O)Cn2nc3ccc(SCc4ccc(Cl)cc4)nn3c2=O)cc1,11.66,-2.92
O=C(Cn1nc2c3c4c(sc3ncn2c1=O)CCCC4)NCCc1ccc(Cl)cc1,7.1,2.28
Cc1ccc(C)c(CN(c2cccc(Cl)c2)S(=O)(=O)c2cccn3c(C)nnc23)c1,11.55,-2.76
N#Cc1ccc(NC(=O)Cn2nc3c(SC4CCCCC4)nccn3c2=O)cc1,7.35,-8.54
CC1CCCN(c2nccn3c(=O)n(CC(=O)Nc4ccc(Br)cc4F)nc23)C1 (configuration not stated),12.44,0.2
O=C(Cn1nc2c(N3CCOCC3)nccn2c1=O)NCc1ccc(F)cc1,19.72,0.87
Cc1ccc(NC(=O)Cn2nc3ccc(SC(C)(C)C)nn3c2=O)c(Cl)c1,-0.06,-7.75
Cc1cccc(NC(=O)Cn2nc3c(SCc4ccccc4)nccn3c2=O)c1C,-0.26,-6.74
CC(C)c1nnc2c(=O)n(CC(=O)Nc3cccc(Br)c3)c3ccccc3n12,13.16,-0.75
CCCn1c(=O)c2sccc2n2c(=O)n(CC(=O)c3cccc(OC)c3)nc12,2.99,-2.97
Cc1nnc2ccc(S(=O)(=O)N(Cc3cccc(Cl)c3)c3ccc(F)cc3)cn12,3.62,-8.44
CCc1nnc2c(S(=O)(=O)N(Cc3ccc(OC)c(F)c3)c3ccccc3)cccn12,14.47,1.05
O=C(Cn1nc2c(SC3CCCCC3)nccn2c1=O)Nc1ccccc1F,2.83,-6.05
